Activity calls are given as the source filed them. The calls were made as follows: active = hit-call score of the fitted dose curve at least 0.9, where 1 is the maximum; inactive = score below 0.9.
Assays:
Settings in all cases: mRNA level, 48 h; actives raise or lower the signal
[1] = read-out: Lipase C (LIPC), LIPC (gene 3990); experiment: LTEA_HepaRG_LIPC: Life Technologies and Expression Analysis (LTEA) Assay for Lipase C (LIPC) using HepaRG (AID 2283514)
Procedure, shortened: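 Read-out is LIPC transcript level by TaqMan qRT-PCR, normalized to three housekeeping genes, after 48 h chemical treatment of human HepaRG liver cells. Curves span eight concentrations topping at 100 uM; activity in either direction scored relative to 0.5% DMSO.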

[2] = read-out: Lipoprotein lipase (LPL), LPL (gene 4023); experiment: LTEA_HepaRG_LPL: Life Technologies and Expression Analysis (LTEA) Assay for Lipoprotein lipase (LPL) using HepaRG (AID 2283515)
Procedure, shortened: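 Read-out is LPL transcript level by qRT-PCR, normalized to three housekeeping genes and fitted bidirectionally against the DMSO control. Human HepaRG cells received chemicals for 48 h at up to 100 uM.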

[3] = read-out: MicroRNA 122 (MIR122), gene 406906; experiment: LTEA_HepaRG_MIR122: Life Technologies and Expression Analysis (LTEA) Assay for MicroRNA 122 (MIR122) using HepaRG (AID 2283516); also: the transcript read is the microRNA miR-122
Procedure, shortened: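 HepaRG, 48 h exposure, 8-pt half-log from 100 uM, 0.5% DMSO; TaqMan qRT-PCR; bidirectional fit vs DMSO.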

[4] = read-out: matrix metalloproteinase-10 (MMP10), MMP10 (gene 4319); experiment: LTEA_HepaRG_MMP10: Life Technologies and Expression Analysis (LTEA) Assay for matrix metalloproteinase-10 (MMP10) using HepaRG (AID 2283517)
Procedure, shortened: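 Gain or loss of MMP10 mRNA is fitted relative to the 0.5% DMSO vehicle. The human hepatic line HepaRG receives a 48-hour serum-free exposure, in duplicate, with a maximum concentration of 100 uM.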

MYC, MYC (gene 4609) = experiment: LTEA_HepaRG_MYC: Life Technologies and Expression Analysis (LTEA) Assay for MYC using HepaRG (AID 2283518)
Procedure, shortened: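 Cells are thawed, plated and cultured 48 h, then treated for 48 h with test chemicals (eight half-log concentrations from 100 uM, 0.5% DMSO vehicle). RNA is isolated and MYC expression quantified by qRT-PCR against three housekeeping genes.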

[5] = read-out: matrix metalloproteinase-3 (MMP3), MMP3 (gene 4314); experiment: LTEA_HepaRG_MMP3: Life Technologies and Expression Analysis (LTEA) Assay for matrix metalloproteinase-3 (MMP3) using HepaRG (AID 2283519)
Procedure, shortened: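 HepaRG, human; 48 h dosing, 8 conc. (max 100 uM, half-log), duplicate, 0.5% DMSO. Readout: MMP3 transcript by Fluidigm TaqMan qRT-PCR, ACTB/GAPDH/POLR2A-normalised. Gain or loss fitted vs DMSO.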

[6] = read-out: Paternally Expressed 10 (PEG10), PEG10 (gene 23089); experiment: LTEA_HepaRG_PEG10: Life Technologies and Expression Analysis (LTEA) Assay for Paternally Expressed 10 (PEG10) using HepaRG (AID 2283520);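 as to AC50: PEG10 transcript by qRT-PCR normalised to ACTB GAPDH and POLR2A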
Procedure, shortened: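 Chemicals tested on HepaRG cells for 48 h, highest concentration 100 uM. PEG10 expression assessed by qRT-PCR relative to DMSO control.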

[7] = read-out: Protein phosphatase 2A (PPP2R4), PTPA (gene 5524); experiment: LTEA_HepaRG_PPP2R4: Life Technologies and Expression Analysis (LTEA) Assay for Protein phosphatase 2A (PPP2R4) using HepaRG (AID 2283522)
Procedure, shortened: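 Gene-expression endpoint in HepaRG hepatic cells: 48 h treatment across eight half-log concentrations up to 100 uM in 0.5% DMSO. PPP2R4 mRNA by qRT-PCR, normalized to three endogenous control genes.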

[8] = read-out: Phosphatase and tensin (PTEN), PTEN (gene 5728); experiment: LTEA_HepaRG_PTEN: Life Technologies and Expression Analysis (LTEA) Assay for Phosphatase and tensin (PTEN) using HepaRG (AID 2283523)
Procedure, shortened: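 Read-out is PTEN transcript level by multiplexed TaqMan qRT-PCR after 48 h chemical treatment of human HepaRG cultures in serum-free induction medium. Concentrations spanned 100 uM downward in half-log steps, 0.5% DMSO throughout; activity fitted in both directions against vehicle.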

[9] = read-out: solute carrier (SLC22A1), SLC22A1 (gene 6580); experiment: LTEA_HepaRG_SLC22A1: Life Technologies and Expression Analysis (LTEA) Assay for solute carrier (SLC22A1) using HepaRG (AID 2283524);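 as to AC50: differentiated human HepaRG liver cells in serum-free induction medium; TaqMan qRT-PCR normalized to ACTB GAPDH and POLR2A housekeeping genes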
Procedure, shortened: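 HepaRG (human liver line), 48 h dosing in serum-free induction medium; 8 conc., half-log down from 100 uM, 0.5% DMSO vehicle, duplicates. Endpoint: SLC22A1 mRNA, qRT-PCR, housekeeping-normalized; gain/loss fit vs DMSO.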

[10] = read-out: Pyruvate Dehydrogenase Kinase 4 (PDK4), PDK4 (gene 5166); experiment: LTEA_HepaRG_PDK4: Life Technologies and Expression Analysis (LTEA) Assay for Pyruvate Dehydrogenase Kinase 4 (PDK4) using HepaRG (AID 2283525)
Procedure, shortened: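 In this multiplexed human HepaRG expression assay, cells are treated 48 h with test chemicals across an eight-point range starting at 100 uM. PDK4 mRNA changes, normalized to ACTB/GAPDH/POLR2A, are fitted in both directions relative to vehicle.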

[11] = read-out: NAD(P)H dehydrogenase [quinone] 1 (NQO1), NQO1 (gene 1728); experiment: LTEA_HepaRG_NQO1: Life Technologies and Expression Analysis (LTEA) Assay for NAD(P)H dehydrogenase [quinone] 1 (NQO1) using HepaRG (AID 2283526)
Procedure, shortened: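 Human HepaRG hepatic cells received chemicals for 48 h in serum-free induction medium with 0.5% DMSO, up to 100 uM. Expression was assessed by TaqMan qRT-PCR against housekeeping controls and fitted bidirectionally against DMSO.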

[12] = read-out: Nuclear factor erythroid 2-related factor 2 (Homo sapiens) (UniProt Q16236); experiment: LTEA_HepaRG_NFE2L2: Life Technologies and Expression Analysis (LTEA) Assay for Nuclear factor erythroid 2-related factor 2 (NFE2L2) Transcription Factor using HepaRG (AID 2283527)
Procedure, shortened: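 Transcript level of NFE2L2 is the read-out, measured by microfluidic TaqMan qRT-PCR and normalized to three housekeeping genes. Human HepaRG cultures received test chemical for 48 h at up to 100 uM in half-log steps. Gain or loss of signal is fitted relative to 0.5% DMSO.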

[13] = read-out: succinate dehydrogenase complex iron sulfur subunit B (SDHB), SDHB (gene 6390); experiment: LTEA_HepaRG_SDHB: Life Technologies and Expression Analysis (LTEA) Assay for succinate dehydrogenase complex iron sulfur subunit B (SDHB) using HepaRG (AID 2283528)
Procedure, shortened: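 A human HepaRG culture in serum-free induction medium received test chemicals for 48 h over an eight-point range capped at 100 uM. SDHB expression change was quantified by qRT-PCR.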

[14] = read-out: Signal transducer and activator of transcription 3 (Homo sapiens) (UniProt P40763); experiment: LTEA_HepaRG_STAT3: Life Technologies and Expression Analysis (LTEA) Assay for Signal transducer and activator of transcription (STAT3) using HepaRG (AID 2283529)
Procedure, shortened: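 Read-out is STAT3 mRNA level by qRT-PCR, normalized to three housekeeping genes, in human HepaRG liver cells treated for 48 h. Concentrations ran from 100 uM downward in half-log steps; curves were fitted for gain or loss relative to 0.5% DMSO.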

[15] = read-out: solute carrier (SLCO1B1), SLCO1B1 (gene 10599); experiment: LTEA_HepaRG_SLCO1B1: Life Technologies and Expression Analysis (LTEA) Assay for solute carrier (SLCO1B1) using HepaRG (AID 2283530)
Procedure, shortened: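 Gain or loss of SLCO1B1 mRNA is fitted against the 0.5% DMSO vehicle in human HepaRG liver cells treated 48 h at up to 100 uM in half-log steps. Expression comes from qRT-PCR normalized to endogenous controls.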

[16] = read-out: sulfotransferase 2A1 (SULT2A1), SULT2A1 (gene 6822); experiment: LTEA_HepaRG_SULT2A1: Life Technologies and Expression Analysis (LTEA) Assay for sulfotransferase 2A1 (SULT2A1) using HepaRG (AID 2283531)
Procedure, shortened: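 Cells were plated and cultured 48 h, switched to serum-free induction medium, then dosed in duplicate for 48 h (8 concentrations, max 100 uM). RNA was isolated and SULT2A1 expression measured by qRT-PCR; gain or loss of signal fitted relative to DMSO.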

[17] = read-out: Transforming Growth Factor (TGFA), TGFA (gene 7039); experiment: LTEA_HepaRG_TGFA: Life Technologies and Expression Analysis (LTEA) Assay for Transforming Growth Factor (TGFA) using HepaRG (AID 2283532)
Procedure, shortened: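 HepaRG (human liver line), 48 h exposure, 8 conc. half-log down from 100 uM, 0.5% DMSO vehicle, duplicates; serum-free induction medium. TGFA mRNA by TaqMan qRT-PCR, ACTB/GAPDH/POLR2A normalization; gain/loss fit vs DMSO.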

[18] = read-out: Transforming Growth Factor (TGFB1), TGFB1 (gene 7040); experiment: LTEA_HepaRG_TGFB1: Life Technologies and Expression Analysis (LTEA) Assay for Transforming Growth Factor (TGFB1) Transporter using HepaRG (AID 2283533)
Procedure, shortened: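 Expression change of TGFB1 in human HepaRG cells is measured after a 48 h chemical exposure, up to 100 uM in 0.5% DMSO vehicle. Curves are fitted in both directions relative to the DMSO baseline.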

Measured: AC50

Chain of Nuclear factor erythroid 2-related factor 2 (Homo sapiens) (Q16236 whole entry, looked up): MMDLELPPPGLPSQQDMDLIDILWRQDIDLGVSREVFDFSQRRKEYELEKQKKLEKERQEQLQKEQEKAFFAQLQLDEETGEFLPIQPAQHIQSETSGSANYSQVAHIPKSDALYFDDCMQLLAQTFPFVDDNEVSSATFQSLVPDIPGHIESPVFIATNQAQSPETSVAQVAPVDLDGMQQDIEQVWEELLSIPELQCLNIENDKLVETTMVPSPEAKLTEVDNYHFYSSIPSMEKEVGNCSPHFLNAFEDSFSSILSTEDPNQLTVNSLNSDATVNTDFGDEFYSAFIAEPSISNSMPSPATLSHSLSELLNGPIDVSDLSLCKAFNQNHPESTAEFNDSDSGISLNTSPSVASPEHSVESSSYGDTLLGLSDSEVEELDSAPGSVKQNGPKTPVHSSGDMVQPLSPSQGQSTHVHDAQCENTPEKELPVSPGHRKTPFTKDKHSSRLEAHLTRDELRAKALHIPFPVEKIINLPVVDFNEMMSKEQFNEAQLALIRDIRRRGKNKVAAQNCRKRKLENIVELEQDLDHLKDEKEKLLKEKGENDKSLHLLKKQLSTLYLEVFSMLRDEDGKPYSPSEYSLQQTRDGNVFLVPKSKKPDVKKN
Chain of Signal transducer and activator of transcription 3 (Homo sapiens) (P40763 whole entry, looked up): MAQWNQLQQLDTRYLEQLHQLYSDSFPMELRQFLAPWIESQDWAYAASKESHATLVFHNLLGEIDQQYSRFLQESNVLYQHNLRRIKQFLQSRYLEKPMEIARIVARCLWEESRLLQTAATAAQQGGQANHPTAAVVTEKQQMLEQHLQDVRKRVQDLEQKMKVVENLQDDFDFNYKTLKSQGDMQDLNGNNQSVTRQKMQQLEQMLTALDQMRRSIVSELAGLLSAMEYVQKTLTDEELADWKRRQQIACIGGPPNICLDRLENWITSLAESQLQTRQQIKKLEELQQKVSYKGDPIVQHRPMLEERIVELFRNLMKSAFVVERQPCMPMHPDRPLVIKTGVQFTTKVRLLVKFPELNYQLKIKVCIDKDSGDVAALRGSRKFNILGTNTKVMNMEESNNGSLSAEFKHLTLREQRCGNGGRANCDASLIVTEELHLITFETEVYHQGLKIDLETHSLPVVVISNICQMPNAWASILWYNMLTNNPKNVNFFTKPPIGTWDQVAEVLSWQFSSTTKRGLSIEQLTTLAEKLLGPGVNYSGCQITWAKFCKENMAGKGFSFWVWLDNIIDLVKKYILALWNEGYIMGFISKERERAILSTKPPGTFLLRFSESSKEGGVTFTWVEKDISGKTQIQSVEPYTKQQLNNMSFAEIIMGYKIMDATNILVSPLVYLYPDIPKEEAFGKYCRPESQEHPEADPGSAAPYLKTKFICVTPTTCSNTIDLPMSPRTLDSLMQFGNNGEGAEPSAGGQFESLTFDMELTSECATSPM

COC(=O)Nc1nc2ccccc2[nH]1
inactive: all assays above

Clc1ccc(C(c2ccc(Cl)cc2)C(Cl)(Cl)Cl)cc1
active: [1] 84.5 µM | [2] 50 µM | [13] 17 µM
not listed: [7]
inactive: all other assays above

Nc1ccc(Cl)cc1N
active: [1] 17.3 µM | [2] 13.2 µM | [3] 21 µM | MYC, MYC (gene 4609) 13.4 µM | [5] 30.1 µM | [6] 14.2 µM | [7] 26.3 µM | [8] 32.6 µM | [9] 18.9 µM | [11] 78 µM | [12] 12.2 µM | [13] 21.6 µM | [15] 20.9 µM | [16] 35.4 µM | [17] 16.1 µM | [18] 12.9 µM
inactive: [4] | [10] | [14]

Cc1ccc(N)cc1
inactive: all assays above

OCCCl
not listed: [7]
inactive: all other assays above

Clc1ccc(Cl)c(Cl)c1
active: [2] 50 µM | [6] 50 µM | [9] 20 µM | [16] 83.5 µM
not listed: [15]
inactive: all other assays above

Brc1ccc(Oc2ccccc2)cc1
not listed: [7]
inactive: all other assays above

CCC(C)c1ccc(O)cc1 (stereo not given)
active: [14] 0.361 µM
inactive: all other assays above

CN(C)c1ccccc1
not listed: [15]
inactive: all other assays above

ClC1=C(Cl)[C@]2(Cl)[C@H]3[C@H]([C@@H]4C=C[C@H]3C4)[C@@]1(Cl)C2(Cl)Cl
active: MYC, MYC (gene 4609) 50 µM | [9] 9.92 µM
not listed: [12] | [15]
inactive: all other assays above

CC(C)(C)C(O)(CCc1ccc(Cl)cc1)Cn1cncn1 (stereo not given)
active: [1] 71.8 µM | [2] 74.4 µM | [3] 78.1 µM | MYC, MYC (gene 4609) 50 µM | [9] 73.2 µM | [10] 80.9 µM | [12] 50 µM | [16] 80.2 µM | [18] 50 µM
inactive: [4] | [5] | [6] | [8] | [11] | [13] | [14] | [15] | [17]

Cc1ccc(N=C=O)cc1N=C=O
inactive: [5] | [7] | [8] | [12] | [13] | [14] | [17] | [18]
active: [1] 50 µM | [2] 3.41 µM | [3] 50 µM | [4] 27 µM | MYC, MYC (gene 4609) 19.3 µM | [6] 12.4 µM | [9] 30.6 µM | [10] 19.6 µM | [11] 38.9 µM | [16] 31.4 µM

c1ccc(N=Nc2ccccc2)cc1
not listed: [14]
inactive: all other assays above

ClC1=C(Cl)C2(Cl)C3C(Cl)C=CC3C1(Cl)C2(Cl)Cl (stereo not given)
active: MYC, MYC (gene 4609) 37.1 µM | [10] 50 µM | [12] 8.87 µM
not listed: [15]
inactive: all other assays above

From PubChem BioAssay (EPA / NIEHS)
